Source: PubChem BioAssay (Tox21)
Several values for one entry are separate records, joined by “and”; a condition that tells them apart may be missing. Equal values may be shown once. Inconclusive results are not listed. Where a call stands in place of a potency, no number is given. Where a structure was tested more than once in an assay, its records may differ in their call. Activity calls are given as the source filed them. Unless noted, calls follow the shape of the dose curve; as a rule, active = well fitted curve in the direction sought with a large enough effect in the repeat runs; inconclusive = weak or mixed curves; inactive = no such curve, though single readings can be large; an effect the other way counts as inactive or inconclusive.

Assays:
[1] = qHTS assay to identify small molecule agonists of the hypoxia (HIF-1) signaling pathway - cell viability counter screen (AID 1224844; calls by dose curve; also: nearly all actives have a fitted effect of over 50% in size; also: potency is read from the fitted curve at half-maximal effect)
How it was run: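 Cytotoxicity measured by CellTiter-Glo ATP luminescence in the wells also read for beta-lactamase signal. Cells were HRE-bla ME-180 (2,000/well, 0.5% dialyzed FBS), exposed to compounds for 17 h at 37C.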

[2] = qHTS assay to identify small molecule agonists of H2AX (AID 1224845; active = well fitted activation curve with a large enough effect in the signal ratio in the repeat runs, not every such curve was filed as active; the % refers to the signal ratio; also: potency is read from the fitted curve at half-maximal effect)
How it was run: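 Phospho-H2AX Ser139 measured by HTRF (ex 320 nm; em 665 and 620 nm) after 24 hr antibody incubation. Compounds, 15 concentrations, 0.76% DMSO, were applied to CHO-K1 cells for 3hr at 37C before lysis.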

[3] = qHTS assay to identify small molecule agonists of H2AX - cell viability counter screen (AID 1224847; calls by dose curve; also: nearly all actives have a fitted effect of over 30% in size; also: potency is read from the fitted curve at half-maximal effect)
How it was run: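 Quantitative HTS viability measurement: CHO-K1 wild-type cells in serum (10% FBS) medium, short 3 hr drug exposure at 37C with 0.76% DMSO, CellTiter-Glo luminescent detection.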

[4] = qHTS RealTime-Glo MT Cell Viability Assay in HEK293 cells - 32 hour (AID 1224868); also: nearly all actives have a fitted effect of over 50% in size; also: potency is read from the fitted curve at half-maximal effect
How it was run: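 Nonlytic real-time viability readout: viable cells convert prosubstrate to NanoLuc substrate, giving luminescence proportional to live cell number. HEK293, 600 cells/well, compound added after 5 h, continuous culture at 37 C.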

[5] = A CellTox Green Cytotoxicity Assay to monitor cytotoxicity in HEK293 cells - 0 hour (AID 1224869); also: nearly all actives have a fitted effect of over 50% in size; also: potency is read from the fitted curve at half-maximal effect
How it was run: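 Fluorescence from a DNA-binding dye excluded by viable cells was measured repeatedly in the same HEK293 wells (600 cells/well) during continuous compound exposure at 37 C. Each assay gives one read point: 0, 8, 16, 24, 32 or 40 h.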

[6] = qHTS RealTime-Glo MT Cell Viability Assay in HepG2 cells - 40 hour (AID 1224870); also: nearly all actives have a fitted effect of over 50% in size
How it was run: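 Real-time viability: cells seeded at 600 per well together with NanoLuc and cell-permeant prosubstrate, compounds added after 5 h incubation. Luminescence tracked at 0, 8, 16, 24, 32 and 40 h of exposure.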

[7] = qHTS assay to identify small molecule agonists of the hypoxia (HIF-1) signaling pathway (AID 1224846; active = well fitted activation curve with a large enough effect in the signal ratio in the repeat runs, not every such curve was filed as active; the % refers to the signal ratio)
How it was run: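 Compounds added to ME-180 cells carrying hypoxia-response-element beta-lactamase reporter (0.5% dialyzed FBS, 5 h preplating), 17 h at 37C; agonist activity detected by CCF4-AM B/G FRET read-out.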

[8] = qHTS RealTime-Glo MT Cell Viability Assay in HepG2 cells - 24 hour (AID 1224867); also: nearly all actives have a fitted effect of over 50% in size
How it was run: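 Luminescence read-out: viable HepG2 cells reduce a prosubstrate to a NanoLuc substrate, giving a signal proportional to live cell number. Reads taken at 0, 8, 16, 24, 32 and 40 h of compound exposure at 37 C.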

[9] = qHTS assay to identify small molecule antagonists of the estrogen related receptor (ERR) signaling pathway from Tox21 library (AID 1224848); also: nearly all actives have a fitted effect of over 50% in size; also: potency is read from the fitted curve at half-maximal effect
How it was run: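 ERR cell line, 2,000 cells/well. 6 h settle, then compound (DMSO) added; 18 h at 37 C; ONE-Glo luminescence after 30 min RT.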

[10] = qHTS assay to identify small molecule agonists of the estrogen related receptor (ERR) signaling pathway from Tox21 library (AID 1224849; calls by dose curve; also: potency is read from the fitted curve at half-maximal effect; as to all read-outs here: nearly all actives have a fitted effect of over 15% in size); details: ERR reporter cell line, ONE-Glo luciferase, 18 h; for activity change, positive = activation: at 92.4 µM (top of the series)
How it was run: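 Luminescent agonist read-out (One-Glo, 30-minute room-temperature incubation) following 18-hour compound treatment at 37 C of the ERR cell line, which had been plated 6 hours before dosing.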

Row | SMILES | Potency [1] | Potency [2] | Potency [3] | Potency [4] | Potency [5] | Potency [6] | outcome [7] | Potency [8] | Potency [9] | Potency [10] | activity change, positive = activation [10]
1 | O=C(O)CC[N+](=O)[O-] | inactive | inactive | inactive | inactive | inactive | inactive |  |  |  |  | 
2 | O=C(O)C(F)(F)C(F)(F)C(F)(F)C(F)(F)C(F)(F)C(F)(F)C(F)(F)F |  | inactive | inactive | inactive | inactive | inactive | inactive | inactive |  |  | 
3 | CN(C)c1ccc(C(=O)c2ccc(N(C)C)cc2)cc1 | inactive | inactive |  | 2.75 µM (active) | inactive | inactive |  | inactive |  |  | 
4 | Nc1ccc(Cl)cc1N |  | inactive | inactive |  | 40 µM (active) | inactive |  |  | inactive | 8.31 µM [activator] (active) | 19.2% (active)
5 | N#CCCCl | inactive | inactive | inactive | inactive | inactive | inactive |  |  |  |  | 
6 | C=CC(=O)OCCO | inactive |  | inactive | inactive | inactive | inactive |  | inactive |  |  | 
7 | Oc1cc(Cl)ccc1Cl | inactive | inactive | inactive | inactive | inactive | inactive |  | inactive |  |  | 
8 | Nc1ccc(-c2ccc(N)c(N)c2)cc1N | inactive |  | inactive | inactive | inactive | inactive |  | inactive |  |  | 
9 | CNC(=O)N(C)c1nnc(C(C)(C)C)s1 | inactive | inactive | inactive | inactive | inactive | inactive |  |  |  |  | 
10 | CCC(C)(c1ccc(O)cc1)c1ccc(O)cc1 | inactive |  | inactive |  | inactive | inactive | inactive | inactive | 54.5 µM (active) |  | -28.1% (inactive) and -37.5% (inactive)
11 | CC(C)Oc1cc(-n2nc(C(C)(C)C)oc2=O)c(Cl)cc1Cl | inactive | inactive | inactive | 34.7 µM (active) | inactive | inactive |  |  |  |  | 
12 | C#C[C@]1(O)CC[C@H]2[C@@H]3CCC4=CC(=O)CC[C@]4(C)[C@H]3CC[C@@]21C | inactive | inactive | inactive | inactive | inactive | inactive |  | inactive |  |  | 
13 | CCCCOCCOP(=O)(OCCOCCCC)OCCOCCCC | inactive | inactive | inactive | inactive | inactive | inactive |  | inactive |  |  | 
14 | c1cc(OCC2CO2)ccc1Cc1ccc(OCC2CO2)cc1 (configuration not stated) |  | inactive | inactive | inactive | inactive | inactive |  | inactive |  |  | 
15 | c1ccc(P(c2ccccc2)c2ccccc2)cc1 |  | inactive | inactive | inactive | inactive | inactive |  | inactive |  |  | 
16 | CN(C)C(=O)Nc1ccc(Cl)cc1 | inactive | inactive | inactive | inactive | inactive | inactive |  |  |  |  | 

Row | SMILES | Potency [1] | Potency [2] | Potency [3] | Potency [4] | Potency [5] | Potency [6] | outcome [7] | Potency [8] | Potency [9] | Potency [10] | activity change, positive = activation [10]
17 | O=S(=O)(Oc1ccc(Cl)cc1)c1ccc(Cl)cc1 | inactive | inactive |  | inactive | inactive | inactive |  | inactive | inactive |  | -19.6% (inactive) and -8.56% (inactive)
18 | NC(=S)Nc1ccccc1 | inactive | inactive | inactive | 5.59 µM (active) and inactive | 49.8 µM (active) and inactive | inactive |  | inactive |  |  | 
19 | O=C1C=CC(=O)C=C1 | 49.2 µM (active) and 49 µM (active) | inactive | inactive | inactive | inactive | inactive |  |  |  |  | 
20 | CC(C)(C)c1ccccc1O | inactive | inactive |  | inactive | inactive | inactive |  |  |  |  | 
21 | COP(=S)(OC)Oc1cc(Cl)c(Cl)cc1Cl | inactive | inactive | inactive | inactive | inactive | inactive |  |  |  |  | 
22 | CCOC(=S)S |  | 28.4 µM (active) |  | inactive | inactive | inactive |  | inactive | 73 µM (active) |  | -20.1% (inactive) and -29.8% (inactive)
23 | O=[N+]([O-])c1ccc(O)c([N+](=O)[O-])c1 | inactive | inactive |  | inactive | inactive | inactive |  | inactive | 21.8 µM (active) and 21.7 µM (active) |  | -36.7% (inactive) and -43.4% (inactive)
24 | c1ccc(-c2cccc(-c3ccccc3)c2)cc1 | inactive | inactive | inactive | inactive | inactive | inactive |  |  |  |  | 
25 | C=CCN(CC=C)C(=O)C(Cl)Cl | inactive | inactive | inactive | inactive | inactive | inactive |  | inactive |  |  | 
26 | NNC(=S)NN |  | inactive | inactive | inactive | inactive | inactive |  | inactive | 62.8 µM (active) |  | -65.9% (inactive) and -38.7% (inactive)
27 | Oc1c(Cl)c(Cl)c(Cl)c(Cl)c1Cl | inactive | inactive | 88 µM (active) | inactive | inactive | inactive |  |  |  |  | 
28 | C=CCc1ccc2c(c1)OCO2 | inactive | inactive | inactive | inactive | inactive | inactive |  | inactive |  |  | 
29 | CCCCN(CCCC)N=O | inactive | inactive | inactive | inactive | inactive | inactive |  |  |  |  | 
30 | C[C@]12CCC(=O)C[C@@H]1CC[C@@H]1[C@@H]2CC[C@]2(C)[C@@H](O)CC[C@@H]12 | inactive |  | 79.1 µM (active) | 21.6 µM (active) | inactive | inactive |  | inactive |  |  | 
31 | CCN(CC)C(=O)/C(Cl)=C(\C)OP(=O)(OC)OC | inactive | inactive | inactive | inactive | inactive | inactive |  |  |  |  | 
